ChEMBL document CHEMBL3988442, “University of Dundee, Small-Polar-MMV Screening Library” (2021)
Screen size: about 48,000 compounds; about 13,000 (27%) showed an effect of 50% or more. This is one part of the list.

Test system: Wolbachia pipientis
Assay: Anti-Wolbachia Cell-Based Screen
Type: functional
Parameters: scale not given: in the data most compounds retested in dose-response had high values
Conditions: 5 µM

SMILES	Percent Effect [%]
CCCc1ccc(C(=O)N2CCc3c(nc(C)nc3N(C)C)C2)cc1	96.2
CC(C)(C)c1nnc(CN2CCCC(c3cc(C(N)=O)[nH]n3)C2)o1 (configuration not stated)	1.877
Cc1ncc(CO)c(CN2CCCC2c2nc3c(C)cccc3[nH]2)c1O (configuration not stated)	7.788
Cc1noc(C)c1CN(C)C(=O)c1ccc(NC2CC2)nc1	-0.4037
CC(C)S(=O)(=O)c1ccccc1C(=O)NCC1Cc2ccccc2O1 (configuration not stated)	-14.53
O=C(c1ccc2nncn2c1)N1CCCC1c1noc(C2CC2)n1 (configuration not stated)	-1.94
CSc1ccc(C(=O)N2CC(=O)N(Cc3ccccc3)CC(O)C2)cc1 (configuration not stated)	97.14
CN(CC(=O)NCc1cc2ccccc2o1)S(C)(=O)=O	6.61
O=C(CCc1cc(Cl)no1)N1CCCCC1CCn1ccnc1 (configuration not stated)	-6.627
Cc1ccc(CN2CCC3(CC2)C(=O)N(CC(C)C)CCN3C)o1.O=C(O)C(F)(F)F.O=C(O)C(F)(F)F	-29.49
COc1ccc(CN(C)[C@@H]2CN(S(=O)(=O)C(C)C)C[C@H]2O)cc1	105.6
Cc1nnc(SCCNC(=O)Cn2cnc3ccccc3c2=O)s1	-10.12
CC(C)CNC(=O)COc1cccc[n+]1[O-]	-1.693
CC(=O)N1CCC(NC(=O)c2cc(Cl)ccc2O)CC1	5.076
Cn1cc(-c2nc(C3CCN(CC4CC4)CC3)cc3c2ncn3C)cn1	-12.1
Cc1nc(CN2CCN(C(=O)c3ccnc(N(C)C)c3)CC2)cs1	110.9
COc1nccnc1N1CCN(Cc2ccc3c(c2)OCO3)C(=O)C1	-4.11
O=C(c1ccco1)N1C(CN2CCOCC2)[C@]2(O)CC[C@H]1CC2 (some centres not stated)	107
Cc1cn2c(CN(C)C(=O)c3ncoc3C)c(C)nc2s1	-12.17
CC(C)c1nn(C)c(Cl)c1CNCc1ccc2c(c1)OCCO2.Cl	-6.63
Cc1nn(C(C)C)c(C)c1S(=O)(=O)Nc1cccc(C(=O)O)c1	0.846
CCS(=O)(=O)N1CCC2(CC1)CN(c1cccnc1)C(=O)CO2.O=C(O)C(F)(F)F	93.05
CCOC(=O)CC(C)Nc1nc(C(C)(C)C)nc2c1cnn2C (configuration not stated)	-7.754
Cc1ccc(-c2nc(CN3CCN(CCO)CC3)co2)cc1	88.55
Cn1c(Nc2cn[nH]c2)c(C#N)c(=O)n(C)c1=O	-4.688
Cc1cc(C(=O)NCCN2CCN(S(C)(=O)=O)CC2)no1.Cl	11.14

SMILES	Percent Effect [%]
COC(=O)[C@@H]1Cc2[nH]cnc2CN1Cc1cc2ccccc2o1	9.178
Cc1nn(C)c(C)c1NC(=O)CCn1ncc2c(C)cccc21	-5.64
CCOCC1CN(C(=O)c2ccnnc2)Cc2cnn(C)c21 (configuration not stated)	100.5
FC(F)Oc1ccc(CNCc2cc(Br)c3c(c2)OCO3)cc1	-6.924
CN(CCc1ccccn1)C1CCCN(Cc2noc(C3CC3)n2)C1 (configuration not stated)	103.4
COc1ccc2[nH]c(=O)c(CN(C)CCN3CCCC3)cc2c1	-6.943
Cc1cccc(N2CC3(CCN(S(=O)(=O)C4CC4)C3)C2)n1.O=C(O)C(F)(F)F	2.181
CC(=O)N1Cc2ccccc2CC1C(=O)Nc1ccc(C)cn1 (configuration not stated)	-8.335
CCOc1ccc(Oc2cc(CN)ccn2)cc1	101.1
Cn1cnc(CN2Cc3nccn3CC2c2ccccc2)c1 (configuration not stated)	137.8
CN(CC1(CO)CCCC1)[C@@H]1c2ccccc2C2(CCNCC2)[C@H]1O	6.987
CC(C)[C@@H]1CN(C(=O)c2ccsc2)C[C@H]1C(=O)O	124.9
CCOc1cccc2c1OCC(C(=O)NS(=O)(=O)c1ccc(Br)s1)=C2	97
Cc1csc([C@H]2C[C@@H]3CCN(C(=O)c4cnccn4)C[C@H]3O2)n1	7.08
Cc1cccc(COc2ccccc2C(=O)N2CCC(C(N)=O)CC2)c1	0.1214
COCCN1CC(=O)c2sc(NCc3ccccc3)nc2C1	105.3
COc1ccc(Cl)cc1NC(=O)N(C)CC(O)COCCOC(C)C (configuration not stated)	-8.214
Cc1nnc(CN(C)Cc2nc3c(s2)CCCC3)o1	-39.73
COC(=O)c1ccc(Cn2nc(C)cc2C)c(OC)c1	-3.306
O=C(NC1CCCCC1)c1c(F)cccc1F	-11.27
O=C(NCC1CCOCC1)c1cc(-c2cccnc2)c2cnccc2n1	94.41
CS(=O)(=O)CCCNC1(c2cccc(F)c2)CC1	13.79
Cc1c(-c2nc(-c3cccc(CN4CCOCC4)c3)no2)cnn1C	-3.312
N#CCCN(C(=O)CCc1cccnc1)c1ccc2c(c1)OCCO2	88.06
O=C(CN1C(=O)CCC1=O)N1CCOC2(CCOCC2)C1	13.71
O=C(N1CCOCC1)N1CCN(c2ccc(Cl)nn2)C(=O)C1	98.36

SMILES	Percent Effect [%]
CS(=O)(=O)Cc1ccc(C(=O)NCC2Cc3ccccc3O2)cc1 (configuration not stated)	-4.65
Cc1cnc(NC(=O)N2CCOCC2)s1	-16.98
CN1CCO[C@@H]2CN(C(=O)COc3cccc(Cl)c3)C[C@@H]2C1.O=C(O)C(F)(F)F	-8.699
Cc1nc(COCc2cnc3n2CCN(C(=O)C2CC2)C3C)cs1 (configuration not stated)	-5.573
Cc1nnc(N2CC[C@@H](OCC3CC3)[C@@H](Cc3ccccc3)C2)s1.O=C(O)C(F)(F)F	4.615
CC(C)n1nc(CNc2ncccn2)c2c1CN(C)CC2.O=C(O)C(F)(F)F.O=C(O)C(F)(F)F.O=C(O)C(F)(F)F	-10.41
CCCc1nnc(NC(=O)N2CCCC2c2ccncc2)s1 (configuration not stated)	3.484
COc1cccc(CC(=O)NCCc2nnc3n2CCCCC3)c1	-1.985
Cc1nnsc1C(=O)NCC1CCN(c2ccccn2)CC1	1.014
COCC1(NC(=O)C(c2ccc(F)cc2)N(C)C)CCCC1 (configuration not stated)	-2.374
O=C(CN1CCC(c2cccc(F)c2)C1)NCc1ccco1 (configuration not stated)	-26.03
N#CCCN(Cc1ccco1)C(=O)CCCc1ccccc1	9.287
COc1cc(C2(C(=O)NC3CCC4(CC3)OCCO4)CC2)ccc1C	0.5256
CCOCCOCc1cccc(CNc2cncc(-n3cccn3)n2)c1	5.599
Cc1cccc2c1OCCCC2NCc1nnc2n1CCCCC2 (configuration not stated)	-7.858
O=C(CCn1cncn1)N1C[C@H]2CC[C@@H]1CN(Cc1cccnc1)C2	2.407
Cn1ccc(CN2CCCC2c2ccc3c(c2)OCCCO3)cc1=O (configuration not stated)	3.687
CN(C)S(=O)(=O)N1CCC2(CCCN(Cc3ccc(F)cc3)C2=O)C1 (configuration not stated)	-3.561
CC(=O)N1CCC2(CC1)CN(C)CC[C@H]2C(F)(F)F.Cl	-1.973
O=C(O)C(F)(F)F.O=S(=O)(C1CC1)N1CC[C@H]2OCC[C@@]2(COc2ncccc2F)C1	-5.546
COCc1cc(CC2(NC3CCN(C)CC3)COC2)no1	4.63
COCCOc1ccc(S(=O)(=O)Nc2cccc(O)c2F)cc1C	-10.79
O=C1Nc2ccccc2/C1=C1\CCCCCN1	122.1
CCC(C)C(=O)NCCCn1nc(C)cc1C (configuration not stated)	119.6
O=C(N[C@@H]1CN(Cc2cccs2)[C@@H]2CCCO[C@@H]21)c1cscn1.O=C(O)C(F)(F)F	6.119
CC(C)(C)c1cnc(CN2CCC(NC(=O)Nc3ccccc3)CC2)o1	8.013

SMILES	Percent Effect [%]
CCn1ccnc1CNC1CC(=O)N(CCc2cccc(Cl)c2)C1 (configuration not stated)	120.9
CNC(=O)CSc1nc2c(cnn2Cc2ccc(F)cc2)c(=O)[nH]1	-13.84
CC(=O)Nc1nc(C(=O)NCc2ccc(N3CCCCCC3)nc2)cs1	26.65
Cc1cc(C)n(CC2CCCCN2C(=O)c2ccc3nncn3c2)n1 (configuration not stated)	3.82
Cc1noc(C)c1CN1CC[C@H]2[C@@H]1CCC(=O)N2CC1CCOCC1.O=C(O)C(F)(F)F	107.1
Cc1nc(CN2CCCC(Cn3cc(CCO)nn3)C2)c[nH]1 (configuration not stated)	12.54
Cc1cnc(C(=O)N2CCC3(CCCN(c4nncs4)C3)C2)cn1 (configuration not stated)	-22.67
COc1c(CNC(c2nccn2C)C(C)C)c(C)nn1C (configuration not stated)	-4.434
O=C1Nc2ccccc2CC12CCCN2Cc1ccc(C(F)(F)F)cc1 (configuration not stated)	105.2
CCC1CN(CC(=O)Nc2sccc2C#N)CCO1 (configuration not stated)	-10.74
Cn1nc(CNC(=O)C2COc3ccccc3O2)cc1C1CC1 (configuration not stated)	-7.331
COC1CCN(C(=O)Nc2ccccc2)CC(=O)N(C)c2ccccc21 (configuration not stated)	112.2
CCc1nc(C2CCCN2C(=O)C2=COCC2)no1 (configuration not stated)	-4.333
CN1CCN(C[C@@H]2CN(C(=O)CCc3cn[nH]c3)C[C@@H]2CO)CC1	-11.62
C=C(C)COc1cccc(CNC(CC)c2ccnn2C)c1 (configuration not stated)	-16.98
Cc1ccc(OC2CCN(C(=O)Cc3c(C)[nH]c(=O)[nH]c3=O)CC2)cc1	33.83
CC(c1cccc(-c2ncccc2C#N)c1)N(C)C (configuration not stated)	104.1
CNC(=O)c1nc(CN2CCOC(Cc3ccc(F)cc3)C2)no1 (configuration not stated)	-1.093
Clc1cccnc1N1CCC(NCc2cccc3cn[nH]c23)C1 (configuration not stated)	0.5809
CC1CCCN(CCNC(=O)c2ccn(-c3cccc(F)c3)n2)C1 (configuration not stated)	71.46
COc1ccc(CNC(=O)c2ccc(Cl)cc2F)cc1C(=O)O	25.37
CC(C)c1ccc(O)c(C(=O)NCc2nncn2C)c1	-11.21
CC(C)(C)CC(=O)NS(=O)(=O)c1ccc(C#N)cc1C(F)(F)F	82.77
Cc1noc(C)c1CN1CC[C@H]2OCC[C@@H](C(=O)N3CCCO3)[C@@H]2C1	-14.86
